# Results published in PubChem BioAssay (NCATS).
# Values without a mark were called inactive. Records with an inconclusive call do not appear. Where a call stands in place of a potency, no number is given. Calls of active or inactive are those of the source. Calls come from the whole dose curve; as a rule, active = well fitted curve in the direction sought with a large enough effect; inconclusive = small, poorly fitted or top-dose-only effect, or another doubt; inactive = no such curve, though single readings can be large; an effect the other way counts as inactive or inconclusive. Where a SMILES comes first, the peptide text is derived from it. [ ]: non-standard residue; d: D form. ξ: configuration not given here. ξLac(3-iPr) = CC(C)CC(O)C(=O)O; NMeV = CN[CH](C(=O)O)C(C)C; βAla = NCCC(=O)O
# Key:
# [1] = Primary qHTS for inhibitors of nuclear receptor binding SET domain protein 2 (NSD2) in an RCH-ACV wild type WT cells (2C) (AID 1645877); note: nearly all actives have a fitted effect of over 70% in size; note: potency is the fitted concentration of half-maximal effect
# [2] = biological target: Glutathione peroxidase 1 (Homo sapiens) (UniProt P07203); assay: Primary qHTS Assay for Inhibitors of Recombinant Selenoprotein Glutathione Peroxidase 1 (GPX1) (AID 1845191); note: nearly all actives have a fitted effect of over 65% in size
# Outline: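 10 nM GPX1 + cpd, 30 min RT; start w/ 1 mM GSH, 0.5 mM cumene hydroperoxide, 0.5 mM NADPH, 100 nM GR, 0.01% BSA; buffer 50 mM Tris-HCl pH 7.5, 2 mM EDTA, 150 mM NaCl; Fl 340/450, 0 & 15 min.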
# [3] = biological target: Phospholipid hydroperoxide glutathione peroxidase GPX4 (Homo sapiens) (UniProt P36969); assay: Primary qHTS Assay for Inhibitors of Recombinant Selenoprotein Glutathione Peroxidase 4 (GPX4) (AID 1845192); note: nearly all actives have a fitted effect of over 65% in size; for activity change, negative = inhibition: series mostly up to about 50 µM
# Outline: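 NADPH consumption, followed by fluorescence at 340/450 nm between 0 and 15 min, reports GPX4 activity via coupled glutathione reductase (100 nM). Enzyme 200 nM was pre-exposed to compound 30 min; 0.5 mM cumene hydroperoxide and 1 mM GSH served as substrates.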
# [4] = biological target: Luciferin 4-monooxygenase (Photinus pyralis) (UniProt P08659); assay: Primary firefly luciferase (FLuc) qHTS assay for identification of artifact compounds. (AID 1845220); note: nearly all actives have a fitted effect of over 60% in size; for activity change, negative = inhibition: series mostly up to about 54 µM
# Outline: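 FLuc 10 nM; luciferin 10 uM; ATP 10 uM; Tris-acetate pH 7.6, Mg-acetate 10 mM; 15 min RT preincubation; 5 min reaction; luminescence.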
# [5] = Primary fluorescence-based thiol-reactive (MSTI) qHTS assay for identification of artifact compounds. (AID 1845221); note: nearly all actives have a fitted effect of over 65% in size; note: potency is the fitted concentration of half-maximal effect;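 for activity change, negative = thiol reactive: series mostly up to about 54 µM; thiol-reactive compounds lower the probe fluorescence signal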
# Outline: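 One-hour, room-temperature, dark incubation of compound with 4 uM MSTI in PBS (pH 7.4, 2% DMSO) precedes a fluorescence read at 525 nm excitation, 598 nm emission; Hill-equation fitting yields concentration-response values.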
# [6] = tested on: Nanoluciferase (engineered Oplophorus gracilirostris luciferase); assay: Primary Nanoluciferase (NLuc) qHTS assay for identification of artifact compounds. (AID 1845222);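 note: NLuc secreted into diluted conditioned medium of S16 cells; series mostly up to about 54 µM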
# Outline: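 NLuc from S16 cell medium (1:55) plus test compounds, 15 min, room temperature. Luminescence after Nano-Glo (1:100) addition, 5 min.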
# [7] = Primary redox qHTS assay for identification of artifact compounds. (AID 1845223)
# Outline: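 Amplex Red (25 uM) and HRP (250 mU/mL) in HBSS, with compounds for 15 min, then 250 uM DTT for 30 min, room temperature, dark. Fluorescence 525/598 nm read; normalized to DMSO and 10 uM DA3003; Hill fit.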
# Glutathione peroxidase 1 (Homo sapiens), sequence (P07203 whole entry, looked up): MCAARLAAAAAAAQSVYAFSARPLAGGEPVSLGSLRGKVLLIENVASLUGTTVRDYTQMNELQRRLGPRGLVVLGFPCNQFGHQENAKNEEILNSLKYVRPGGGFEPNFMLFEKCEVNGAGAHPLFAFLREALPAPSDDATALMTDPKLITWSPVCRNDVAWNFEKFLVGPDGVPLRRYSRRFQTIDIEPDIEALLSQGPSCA
# Phospholipid hydroperoxide glutathione peroxidase GPX4 (Homo sapiens), sequence (P36969 whole entry, looked up): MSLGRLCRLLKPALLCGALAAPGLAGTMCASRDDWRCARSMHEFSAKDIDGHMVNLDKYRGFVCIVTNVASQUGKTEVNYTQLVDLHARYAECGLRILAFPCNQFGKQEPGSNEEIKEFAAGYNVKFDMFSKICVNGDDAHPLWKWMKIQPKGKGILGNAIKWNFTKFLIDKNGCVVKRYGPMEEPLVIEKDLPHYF
smiles,measurement,setting,value
COc1cc(Nc2nc3c(s2)CCCC3c2ccc(F)cc2)ccc1-n1cnc(C)c1 (centres undefined),Potency,[1],10.3 µM (active)
same,Potency,[2],inactive
same,Potency,[3],inactive
same,Potency,[4],inactive
same,Potency,[5],11.9 µM (active)
same,Potency,[6],inactive
same,Potency,[7],inactive
COC(=O)c1ccc(OC(CO)C(O)c2ccc(O)c(OC)c2)c(OC)c1 (centres undefined),Potency,[1],inactive
same,Potency,[2],inactive
same,Potency,[3],inactive
same,Potency,[4],inactive
same,Potency,[5],inactive
same,Potency,[6],inactive
same,Potency,[7],inactive
Nc1nc2c(ncn2[C@@H]2O[C@@H]3COP(=O)(O)O[C@H]3[C@H]2O)c(=O)[nH]1,Potency,[1],inactive
same,Potency,[2],inactive
same,Potency,[3],inactive
same,Potency,[4],inactive
same,Potency,[5],inactive
same,Potency,[6],inactive
same,Potency,[7],inactive
CC(C)C(=O)OC[C@H]1O[C@H](O[C@H]2O[C@H](CO)[C@@H](O)[C@H](O)[C@H]2O)[C@H](O)[C@@H](O)[C@@H]1O,Potency,[1],inactive
same,Potency,[2],inactive
same,Potency,[3],inactive
same,Potency,[4],inactive
same,Potency,[5],inactive
same,Potency,[6],inactive
same,Potency,[7],inactive
C=C1C[C@]23C[C@H]1CC[C@H]2[C@@]1(C)CCC[C@@]2(C)C(=O)O[C@@H]([C@@H]3O)[C@@H]12,Potency,[1],inactive
same,Potency,[2],inactive
same,Potency,[3],inactive
same,Potency,[4],inactive
same,Potency,[5],inactive
same,Potency,[6],inactive
same,Potency,[7],inactive
COc1cc2ncnc(Nc3cccc(O)c3)c2cc1OC,Potency,[1],3.25 µM (active)
same,Potency,[2],inactive
same,Potency,[3],inactive
same,Potency,[4],inactive
same,Potency,[5],inactive
same,Potency,[6],inactive
same,Potency,[7],inactive
CC1(C)CC[C@]2(C(=O)O[C@@H]3O[C@H](CO)[C@@H](O)[C@H](O)[C@H]3O)CC[C@]3(C)C(=CCC4[C@@]5(C)CC[C@H](O[C@@H]6O[C@H](C(=O)O)[C@@H](O)[C@H](O[C@@H]7O[C@H](CO)[C@H](O)[C@H](O)[C@H]7O)[C@H]6O)C(C)(C)C5CC[C@]43C)C2C1 (some centres undefined),"activity change, negative = cell killing",[1],-15.1% [at 9.23 µM]
same,Potency,[2],inactive
same,Potency,[3],inactive
same,"activity change, negative = inhibition",[4],-3.44% [at 11.6 µM]
same,"activity change, negative = thiol reactive",[5],172% [at 11.5 µM]
same,"activity, negative = inhibition",[6],3.94% [at 11.6 µM]
same,redox activity (% of DA3003),[7],0.97% [at 11.5 µM]
CC1=C(C(=O)O)/C(=C\CO[C@@H]2O[C@H](CO)[C@@H](O)[C@H](O)[C@H]2O)C(OC(=O)/C=C/c2ccc(O)cc2)C1 (some centres undefined),Potency,[1],inactive
same,Potency,[2],inactive
same,Potency,[3],inactive
same,Potency,[4],inactive
same,Potency,[5],4.62 µM (active)
same,Potency,[6],inactive
same,Potency,[7],inactive
O=C(Nc1ccc(-c2ccncc2)cc1)N[C@H](CO)c1ccccc1,Potency,[1],23 µM (active)
same,Potency,[2],inactive
same,Potency,[3],inactive
same,Potency,[4],inactive
same,Potency,[5],inactive
same,Potency,[6],inactive
same,Potency,[7],inactive
O=C(c1ccc2nccnc2c1)N1CCCCC1,Potency,[1],inactive
same,Potency,[2],inactive
same,Potency,[3],inactive
same,Potency,[4],inactive
same,Potency,[5],inactive
same,Potency,[6],inactive
same,Potency,[7],inactive
CC(C)CC1OC(=O)C2CCCN2C(=O)CCNC(=O)C(Cc2ccccc2)NC(=O)C(C(C)C)N(C)C(=O)C(C(C)C)N(C)C1=O (centres undefined) (cyclo([ξLac(3-iPr)][NMeV][NMeV]F[βAla]P); configuration not given here),Potency,[1],inactive
same,Potency,[2],inactive
same,Potency,[3],inactive
same,Potency,[4],inactive
same,Potency,[5],inactive
same,Potency,[6],inactive
same,Potency,[7],inactive
C[C@@H]1O[C@@H](O[C@H]2[C@H](OC(=O)[C@]34CCC(C)(C)C[C@H]3C3=CCC5[C@@]6(C)CC[C@H](O[C@@H]7O[C@H](C(=O)O)[C@@H](O)[C@H](O)[C@H]7O[C@@H]7O[C@H](CO)[C@H](O)[C@H](O)[C@H]7O)[C@@](C)(C=O)C6CC[C@@]5(C)[C@]3(C)C[C@H]4O)O[C@H](C)[C@H](O[C@@H]3O[C@H](C)[C@H](O)[C@H](O)[C@H]3O)[C@@H]2O)[C@H](O)[C@H](O)[C@H]1O[C@@H]1OC[C@@H](O)[C@H](O[C@@H]2O[C@H](CO)[C@@H](O)[C@H](O)[C@H]2O)[C@H]1O (some centres undefined),"activity change, negative = cell killing",[1],-94% [at 4.96 µM]
same,"activity, negative = inhibition",[2],1.71% [at 9.52 µM]
same,outcome,[3],inactive [at 9.73 µM]
same,outcome,[4],inactive [at 6.45 µM]
same,"activity change, negative = thiol reactive",[5],292% [at 6.41 µM]
same,"activity, negative = inhibition",[6],4.73% [at 6.45 µM]
same,redox activity (% of DA3003),[7],3.32% [at 6.41 µM]
COC1CC(O[C@H]2CC[C@@]3(C)C(CCC4C3[C@H](OC(C)=O)[C@@H](OC(=O)/C=C/c3ccccc3)[C@]3(C)C(C(C)=O)CC[C@]43O)C2)OC(C)C1OC1CC(OC)C(OC2CC(OC)C(OC3OC(C)C(OC4OC(CO)C(O)C(O)C4O)C(OC)C3O)C(C)O2)C(C)O1 (some centres undefined),"activity change, negative = cell killing",[1],-29.1% [at 9.23 µM]
same,outcome,[2],inactive [at 9.52 µM]
same,"activity change, negative = inhibition",[3],-9.21% [at 9.73 µM]
same,outcome,[4],inactive [at 11.6 µM]
same,"activity change, negative = thiol reactive",[5],2.39% [at 11.5 µM]
same,"activity, negative = inhibition",[6],-1.88% [at 11.6 µM]
same,redox activity (% of DA3003),[7],-6.18% [at 11.5 µM]
COc1cc(/C=C/C(=O)O[C@H]2[C@H](O)[C@@H](CO)O[C@@]2(CO)O[C@H]2O[C@H](CO)[C@@H](O)[C@H](O)[C@H]2O)ccc1O,Potency,[1],inactive
same,Potency,[2],inactive
same,Potency,[3],inactive
same,Potency,[4],inactive
same,Potency,[5],inactive
same,Potency,[6],inactive
same,Potency,[7],inactive
COc1cc(/C=C/C=O)cc(OC)c1O[C@@H]1O[C@H](CO)[C@@H](O)[C@H](O)[C@H]1O,Potency,[1],inactive
same,Potency,[2],inactive
same,Potency,[3],inactive
same,Potency,[4],inactive
same,Potency,[5],14.7 µM (active)
same,Potency,[6],inactive
same,Potency,[7],inactive
C=C1C(O)C(O)C2(CC3C(C)=CCC4C(C)(CO)CCCC34C)OC2C1O (centres undefined),Potency,[1],inactive
same,Potency,[2],inactive
same,Potency,[3],inactive
same,Potency,[4],inactive
same,Potency,[5],inactive
same,Potency,[6],inactive
same,Potency,[7],inactive
COc1ccccc1NC(=O)OCC1CCN(C(=O)OC(C)(C)C)CC1,Potency,[1],inactive
same,Potency,[2],inactive
same,Potency,[3],inactive
same,Potency,[4],inactive
same,Potency,[5],inactive
same,Potency,[6],inactive
same,Potency,[7],inactive
